According to the supplement of paper PMC10105736:
Values without a mark were called inactive.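 Rule for the calls: active = MAPPIT score above the 99th percentile of random reference set scores in the same batch; inactive = at or below it.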

Tests used:
Experiment in all cases: MAPPIT interaction score (arbitrary units); higher = stronger binary interaction signal, active = hit call of the paper
Sod3 = target: Sod3
SmydA-8 = conditions: MAPPIT configuration: N-N; pair source set: screen_2
Smn = conditions: MAPPIT configuration: N-C; pair source set: Lit-BM-16
Six4 = conditions: MAPPIT configuration: N-N; pair source set: Lit-BS-16
Snapin = conditions: MAPPIT configuration: N-N; pair source set: Lit-BM-16
Sirt2 = conditions: MAPPIT configuration: N-N; pair source set: Finley_Y2H
Sms = conditions: MAPPIT configuration: N-N; pair source set: Finley_Y2H
Snap29 = conditions: MAPPIT configuration: N-C; pair source set: Lit-BM-16
Slh = conditions: MAPPIT configuration: N-N; pair source set: Finley_Y2H
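Note: HEK293T cells with Epo stimulation, STAT-responsive firefly luciferase reporter, fold induction versus unstimulated cells divided by the larger fold induction of two negative controls lacking either bait or prey.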

B1: shv (protein)
chain: MQLIKCLVIIQLSLLLVEESFAGRDFYKILNVKKNANTNEVKKAYRRLAKELHPDKNKDDPDASTKFQDLGAAYEVLSNPDKRKTYDRCGEECLKKEGMMDHGGDPFSSFFGDFGFHFGGDGQQQDAPRGADIVMDLYVSLEELYSGNFVEIVRNKPVTKPASGTRKCNCRQEMVTRNLGPGRFQMIQQTVCDECPNVKLVNEERTLEIEVEQGMVDGQETRFVAEGEPHIDGEPGDLIVRVQQMPHPRFLRKNDDLYTNVTISLQDALVGFSMEIKHLDGHLVPVTREKVTWPGARIRKKGEGMPNFENNNLTGNLYITFDVEFPKKDLTEEDKEALKKILDQSSINRIYNGL
B1 gave an MAPPIT interaction score (Sod3; MAPPIT configuration: N-N, pair source set: Curagen_high_conf) of 0.367.

B2: Hsp67Bc (protein)
chain: MPDIPFVLNLDSPDSMYYGHDMFPNRMYRRLHSRQHHDLDLHTLGLIARMGAHAHHLVANKRNGELAALSRGGASNKQGNFEVHLDVGLFQPGELTVKLVNECIVVEGKHEEREDDHGHVSRHFVRRYPLPKEFDSDAIVSTLSEDGVLNITVPPLVSKEELKERIIPIKHVGPSDLFQNGNGHKEAGPAASASEPEAK
B2 was tested, and the MAPPIT interaction score (SmydA-8) was -0.475.

B3: Gem2 (protein)
chain: MQHEPEDQTFQLQALEICEPDSSFDPQKPPESGEEYLMHMFYERKRCPAVVTKRSSKIRNNTGNTTLEMLDNPELPPFKCLLPTPEWRDEQVKSFQAARSQVLVLRKELANNNYDQSGEPPLTSDQEKWKEFCRNQQPLLSTLLHLTQNDLELLLEMLSKWLQDPNTTVDLLHDVWLARWLYATLVCLHLPLEPHVFSTLRYIARTCIHLRNQLKEDEVQRAAPYNLLLTLTVQVFAQNDFKDYI
For B3, the MAPPIT interaction score (Smn) was 2.73.

B4: CG30031 (protein)
chain: MLKFVILLSAVACALGGTVPEGLLPQLDGRIVGGSATTISSFPWQISLQRSGSHSCGGSIYSSNVIVTAAHCLQSVSASVLQIRAGSSYWSSGGVTFSVSSFKNHEGYNANTMVNDIAIIKINGALTFSSTIKAIGLASSNPANGAAASVSGWGTLSYGSSSIPSQLQYVNVNIVSQSQCASSTYGYGSQIRSTMICAAASGKDACQGDSGGPLVSGGVLVGVVSWGYGCAYSNYPGVYADVAALRSWVISNA
In the case of B4, the MAPPIT interaction score (Six4) is reported as -0.185.

B5: Dysb (protein)
chain: MFGNLKKKLSSAIQEGLVISENLQQQYRQRVSSGNSGSSQASGITTPISPLGLNESLSSSRSSSLSLSAPFQLTDGVPSHLNVAAGCSLLAKYEDDWQQIHGANEKNAEKAAQIANQISGIQDQASHQHRIMSELNSSLAGIPTLIAQLQNSSQVLNSLEEMGKQLEIELEKLEDLREECELQEFILEQQFQLSRHKQKKLNELEQYRQQIAQKHQSKIKDQEQTLLKLQRERQAVFDDAFREDMEEYKQRGQLTKIQTTSNKLALEEVVLEANEVETKDALEQFLNG
For B5, the MAPPIT interaction score (Snapin) was 3.8 (active).

B6: Pgam5 (protein)
chain: MRKLTSFVCGTGAGLAAYYLQRLRDPQTVVQNSWTHSDKPVDPWALWDTNWDCREPRALVRPLRNSQPEEENRYNAELEKAKAKKARHIILVRHGEYLDVGDSDDTHHLTERGRKQAEFTGKRLCELGIKWDKVVASTMVRAQETSDIILKQIDFEKEKVVNCAFLREGAPIPPQPPVGHWKPEASQFLRDGSRIEAGFRRYFHRAYPDQEKESYTLIVGHGNVIRYFVCRALQFPAEGWLRININHASITWLTISPSGNVSIKYLGDSGFMPAELLTNRIPRDVKNVV
Binder B6 has an MAPPIT interaction score (Sirt2) of 0.996.

B7: l(2)34Fc (protein)
chain: MFRLLVLAACLAISVHAYSDGAPKAACRDLTPQHGAKLQVTKPPYSISGPSHVRSDQKLTLTLGGDEFLGFMIQARDGQNRVVGQFQVVDSVHSQTLDCSGKDDTITHLSAQKGKPLTGITFDWIPPAGYKGNVKFMATVVQTGFVYWVGRVTKDIDVE
Binder B7 has an MAPPIT interaction score (Sms) of 0.335.

B8: Syx4 (protein)
chain: MGKDRLPELLQRSLSTNSSNSSSNGSLLLNVYSGTTEFIIGNTGGNNNSYSVVSQNSHSCSNNNSSTEPKDRSSSKMTQYGSNVDDILNPYTEIRQQLAQIAANLETMNRMAQTVNLRTFNENEMDELHNKNLRLGNQLMTRFNDFKANLPAENDYSLEARMKRTLFYGLHQTFINLWHKNELFLQNYETKVKKNLRLHTKIINSEASEQEIELLIENKTTKLFVDNFLQETEKERQTLREMMDRFNELRRLEKSIEEVHALFMRIQTLVMEQSEVIQRVEFHAQQATLHVDKGADELDQAEQHQKKARKKKIMLIVILAAVLLVLLLVGIYL
Binder B8 has an MAPPIT interaction score (Snap29) of 3.12.

B9: rux (protein)
chain: MSAPEEHKETPLEVIHEFINGVDDGTIRRDLGEDCILSFYSRNVRGAKAITGFLRNQLTMRYKHEGFEEAAQIEWGDELLLKARFGRSFDSERRRIYEEKERTGTTLHVRPESDDEEVNEKFSSTLITPPRPSSYNLNSLKYVEACGLLNKRNEHIYGGLDMGESCAVHLTLGYRSTFLPGGQVSGFEICLAVYDRGLTSLKRSTLIPPLCSISFARRASARCNPTTDDEEDTEEDSTPPTARRCVRRTLFTEENTQKEEDADFIPVVEQEQPAPQEQPAPQQAEETGEVVIPVDISTALKTTNFSSCTPRKRQQATNGNEVVRKRATGPRRMRF
In the case of B9, the MAPPIT interaction score (Slh) is reported as -0.123.

B10: Drs (protein)
chain: MMQIKYLFALFAVLMLVVLGANEADADCLSGRYKGPCAVWDNETCRRVCKEEGRSSGHCSPSLKCWCEGC
B10 gave an MAPPIT interaction score (Sod3; MAPPIT configuration: N-C, pair source set: screen_4) of 1.45.
